Test results reported in PubChem BioAssay (EPA / NIEHS).
Active and inactive are the calls of the source. Rule for the calls: active = hit-call score of the fitted dose curve at least 0.9, where 1 is the maximum; inactive = score below 0.9.

test: CCTE_Padilla_ZF_Score.Edema: CCTE's 144 Hour Post-fertilization zebrafish Assay Score for Edema Malformation, Padilla Lab (AID 2284406)
Method: CCTE_Padilla_ZF_Phenotype_Score is a whole embryo, multiplexed assay using zebrafish ova exposed for 144 hours post fertilization on a 96-well plate.CCTE_Padilla_ZF_Score.Edema is one of one assay component(s) measured or calculated from the CCTE_Padilla_ZF_Phenotype_Score assay. It is designed to make measurements of zebrafish development as detected with brightfield microscopy of developing zebrafish embryos.Data from the assay component CCTE_Padilla_ZF_Score.Edema was analyzed into 1 assay endpoints. This assay endpoint, CCTE_Padilla_ZF_Score.Edema, was analyzed in the positive analysis fitting direction relative to DMSO as the negative control and baseline of activity. Using a type of viability reporter, gain-of-signal activity can be used to understand changes in developmentals as they relate to the whole embryo. To generalize the intended target to other relatable targets, this assay endpoint is annotated to the zebrafish development intended target family, where the subfamily is embryonic edema.
Zebrafish husbandry: Wild type adult zebrafish (Danio rerio; undefined outbred stock obtained from Aquatic Research Organisms, Hampton, NH, 03842) were housed in an AAALAC-approved animal facility at 28C with a 14:10 h light: dark cycle (lights on at 08:30 h). Adult fish (2-3 females per male; density = 15-20 adults per tank) were kept in one of several 9-liter (L) flow-through colony tanks (Aquaneering Inc., San Diego, CA). All adults in a colony tank were placed in a 2 L (static) breeding tank (Aquatic Habitats, Apopka, FL) one hour prior to light onset. Typically, adults from two to three colony tanks were mated on the same day. Two hours after light onset the adults were returned to the colony tank. All embryos were gathered from each breeder tank, pooled, and placed in a 28C water bath for 2 h, followed by two washes with 0.06% bleach (v/v) in 10% Hanks' Balanced Salt Solution (13.7 mM NaCl 0.54 mM KCl, 25 uM Na2HPO4, 130 uM CaCl2 100 um MgSO4 and 420 um NaHCO3,), hereafter referred to as Hanks' solution, for 5 min in order to remove any residual bacteria or fungi. Immediately following washing, the embryos were examined, and healthy embryos were separated from dead or unfertilized eggs and moved into fresh Hanks'. Chemical exposures: Zebrafish embryos were exposed in 96-well plates. Between 6- and 8-hours post fertilization (hpf), healthy embryos (with chorions) were transferred, one embryo per well, into 96 well (0.5 mL) microtiter plates (Cell Culture-Treated, Flat-Bottom Microplate 96 well [Corning Costar, Kennebunk, ME; Cat 09-761-145]) filled with 200 uL of Hanks' solution. A random number generator was used to assign the order in which the rows of embryos were plated in 96 well plates each week. After plating, the embryos were dosed with 0.8 uL of the chemical dosing solution then immediately sealed with AlumaSeal II (Excel Scientific Inc, Victorville, CA) to prevent volatilization of the chemicals, and then placed in a leakproof secondary container. These containers were placed in an incubator maintained on a 14:10 h light: dark cycle at 26C for rearing. On 5 dpf, live larvae were gently moved out of the plate with test chemicals and into a new 96 well mesh plate (Millipore Corp., Bedford, MA) with just the Hanks' solution. Once within the mesh well plate, the animals were rinsed with 400 uL of fresh Hanks' three times, and then the plates were covered with a non-adhesive material (Microseal A, BioRad, Hercules, CA), plate lid added, and then plate sides wrapped in Parafilm (PM992, Bermis Company, Neenah, WI), and returned to the incubator. This rinse on 5 dpf was conducted to lessen the possible exposure of the human assessors to the chemicals during detailed examination of each larva at 6 dpf.Larval assessments: On 6 dpf between 8 and 10 AM, two individual assessors, blinded to the chemical treatments, independently examined each larva for mortality, hatching status, and malformations using an Olympus SZH10 stereo microscope. […]

Structure (SMILES)	AC50	outcome
O=C(O)C(F)(F)C(F)(F)C(F)(F)C(F)(F)C(F)(F)C(F)(F)C(F)(F)C(F)(F)Cl	36.6 µM (active)	
FC(F)(F)C(F)(F)C(F)(F)CI		inactive
O=P(O)(O)OCCC(F)(F)C(F)(F)C(F)(F)C(F)(F)C(F)(F)C(F)(F)F		inactive
C=CC(=O)OCC(F)(F)C(F)(F)C(F)(F)C(F)(F)C(F)(F)C(F)(F)C(F)(F)F		inactive
Cc1ccc(S(=O)(=O)OCC(F)(F)C(F)(F)C(F)(F)C(F)(F)C(F)(F)C(F)F)cc1		inactive
O=C(O)C=C(C(F)(F)F)C(F)(F)F		inactive
CCCCCCCCC(F)(F)C(F)(F)C(F)(F)C(F)(F)C(F)(F)C(F)(F)F		inactive
FC(F)(F)C(F)(F)C(F)(F)C(F)(F)C(F)(F)C(F)(F)CC1CO1 (stereo not given)		inactive
FC(F)(Br)C(F)(F)C(F)(F)C(F)(F)C(F)(F)C(F)(F)Br		inactive
O=C(CC(=O)C(F)(F)C(F)(F)F)C(F)(F)F		inactive
OCC(F)(F)C(F)(F)C(F)(F)C(F)(F)C(F)(F)C(F)(F)F	84.7 µM (active)	
O=C(O)C(F)(F)C(F)(F)C(F)(F)F		inactive
N=C(N)C(F)(F)C(F)(F)C(F)(F)C(F)(F)C(F)(F)C(F)(F)C(F)(F)F		inactive
FC(F)(F)C(F)(F)C(F)(F)C(F)(F)C(F)(F)C(F)(F)C(F)(F)Br		inactive
O=C(O)C(F)(F)C(F)(F)F		inactive
NC(=O)C(F)(F)C(F)(F)C(F)(F)C(F)(F)F		inactive
FC(F)(F)C(F)(F)C(F)(F)C(F)(F)C(F)(F)C(F)(F)CCS		inactive
O=S(=O)(O)C(F)(F)C(F)(F)C(F)(F)C(F)(F)C(F)(F)C(F)(F)C(F)(F)F	25.8 µM (active)	
C=C(C)C(=O)OCC(F)(F)C(F)(F)C(F)(F)C(F)(F)C(F)(F)C(F)(F)C(F)(F)F		inactive
O=C(O)C(F)(F)C(F)(F)C(F)(F)C(F)(F)C(F)(F)C(F)(F)C(F)(F)C(F)(F)C(F)(F)C(F)(F)C(F)(F)C(F)(F)F		inactive

Structure (SMILES)	AC50	outcome
O=C(O)C(F)(OC(F)(F)C(F)(OC(F)(F)C(F)(OC(F)(F)C(F)(F)C(F)(F)F)C(F)(F)F)C(F)(F)F)C(F)(F)F (stereo not given)		inactive
CCO[Si](CCC(F)(F)C(F)(F)C(F)(F)C(F)(F)C(F)(F)C(F)(F)F)(OCC)OCC		inactive
O=C(O)C(F)(F)C(F)(F)C(F)(F)C(F)(F)C(F)(F)C(F)(F)C(F)(F)C(F)(F)C(F)(F)C(F)(F)C(F)(F)C(F)(F)C(F)(F)F		inactive
OCC(F)(F)C(F)(F)C(F)(F)C(F)F		inactive
FC(F)(F)C(F)(F)C(F)(F)C(F)(F)C(F)(F)C(F)(F)C(F)(F)C(F)(F)CCS		inactive
C=C(C)C(=O)OCC(F)(F)C(F)(F)C(F)(F)F		inactive
FC(F)(F)C(F)(F)CNCC(F)(F)C(F)(F)F		inactive
FC(F)(F)C(F)(F)C(F)(F)N(C(F)(F)C(F)(F)C(F)(F)F)C(F)(F)C(F)(F)C(F)(F)F		inactive
FC(F)(I)C(F)(F)C(F)(F)C(F)(F)I	24.3 µM (active)	
FC(F)(F)C(F)(F)C(F)(F)C(F)(F)C(F)(F)CCI	30.4 µM (active)	
O=S(=O)(OCCOC(F)(F)F)C(F)(F)F		inactive
FC(F)(F)C(F)(F)C(F)(F)C(F)(F)C(F)(F)C(F)(F)C(F)(F)I	10.2 µM (active)	
O=C(O)C(F)(F)C(F)(F)C(F)(F)C(F)(F)F		inactive
O=C(O)C(F)(F)C(F)(F)C(F)F		inactive
O=S(=O)(OCC(F)F)C(F)(F)F		inactive
CC(C)(C)C(=O)CC(=O)C(F)(F)C(F)(F)C(F)(F)F	27.5 µM (active)	
O=C(O)C(F)(OC(F)(F)C(F)(OC(F)(F)C(F)(F)C(F)(F)F)C(F)(F)F)C(F)(F)F (stereo not given)		inactive
O=C(O)C(F)(F)C(F)(F)OC(F)(F)F		inactive
C=CC(F)(F)C(F)(F)C(F)(F)C(F)(F)C(F)(F)C(F)(F)C(F)(F)C(F)(F)F		inactive
O=C(Cl)C(F)(F)C(F)(F)C(F)(F)C(F)(F)C(F)(F)C(F)(F)C(F)(F)C(F)(F)F	10 µM (active)	
